Data taken from the supplement of paper PMC8728848.
About 410 targets per protein were measured; listed, in parts, are those with the strongest signals and a random draw of the rest.

Assays:
Experiment in all cases: glycan array binding signal (z-score within array); higher = stronger binding
Conditions in all cases: glycan notation: IUPAC condensed, linker removed
Fuc(a1-2)Gal(b1-4)Glc = molecular target: Fuc(a1-2)Gal(b1-4)Glc
Procedure, shortened: (§1)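 Glycan array data came from 3228 arrays in the Consortium for Functional Glycomics database, and only arrays with an available protein sequence were kept. Glycan names were put into IUPAC-condensed notation, and columns mapping to the same glycan were averaged. The binding signal is a within-array Z-score, averaged across arrays of one protein sequence run at different concentrations or buffers and across linkers. A negative Z-score can be read as non-binding.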

[1] = molecular target: Fuc(a1-2)Gal(b1-4)GlcNAc(b1-3)Gal(b1-4)GlcNAc(b1-3)Gal(b1-4)GlcNAc
Procedure, shortened: as §1

[2] = molecular target: Fuc(a1-2)[Gal(a1-3)]Gal(b1-4)GlcNAc
Procedure, shortened: as §1

[3] = molecular target: Fuc(a1-3)[Gal(b1-4)]GlcNAc(b1-2)Man(a1-6)[Gal(b1-4)GlcNAc(b1-2)Man(a1-3)]Man(b1-4)GlcNAc(b1-4)GlcNAc
Procedure, shortened: as §1

[4] = molecular target: Fuc(a1-3)[Gal(b1-4)]GlcNAc(b1-4)Gal(b1-4)[Fuc(a1-3)]GlcNAc
Procedure, shortened: as §1

Gal(a1-3)GalNAc = molecular target: Gal(a1-3)GalNAc
Procedure, shortened: as §1

[5] = molecular target: Gal(b1-3)[Fuc(a1-4)]GlcNAc
Procedure, shortened: as §1

[6] = molecular target: Gal(b1-4)GalNAc(a1-3)[Fuc(a1-2)]Gal(b1-4)GlcNAc
Procedure, shortened: as §1

Gal(b1-4)GlcNAc = molecular target: Gal(b1-4)GlcNAc
Procedure, shortened: as §1

[7] = molecular target: Gal(b1-4)GlcNAc(b1-2)Man(a1-3)[Gal(b1-4)GlcNAc(b1-2)Man(a1-6)]Man(b1-4)GlcNAc(b1-4)GlcNAc
Procedure, shortened: as §1

[8] = molecular target: Gal(b1-4)GlcNAc(b1-3)Gal(b1-3)GlcNAc
Procedure, shortened: as §1

Glc(a1-6)Glc(a1-6)Glc = molecular target: Glc(a1-6)Glc(a1-6)Glc
Procedure, shortened: as §1

GlcA(b1-6)Gal = molecular target: GlcA(b1-6)Gal
Procedure, shortened: as §1

[9] = molecular target: GlcNAc(b1-2)Gal(b1-3)GalNAc
Procedure, shortened: as §1

[10] = molecular target: Man(a1-3)[Man(a1-6)]Man(b1-4)GlcNAc(b1-4)GlcNAc
Procedure, shortened: as §1

Man(a1-6)Man = molecular target: Man(a1-6)Man
Procedure, shortened: as §1

[11] = molecular target: Neu5Ac(a2-3)Gal(b1-3)[Fuc(a1-4)]GlcNAc
Procedure, shortened: as §1

[12] = molecular target: Neu5Ac(a2-3)Gal(b1-4)GlcNAc(b1-2)Man(a1-3)[GlcNAc(b1-2)Man(b1-4)GlcNAc(b1-2)Man(a1-6)]Man(b1-4)GlcNAc(b1-4)GlcNAc
Procedure, shortened: as §1

[13] = molecular target: Neu5Ac(a2-3)Gal(b1-4)GlcNAc(b1-2)Man(a1-3)[Neu5Ac(a2-6)Gal(b1-4)GlcNAc(b1-2)Man(a1-6)]Man(b1-4)GlcNAc(b1-4)GlcNAc
Procedure, shortened: as §1

[14] = molecular target: Neu5Ac(a2-6)Gal(b1-4)GlcNAc
Procedure, shortened: as §1

Neu5Ac(b2-6)GalNAc = molecular target: Neu5Ac(b2-6)GalNAc
Procedure, shortened: as §1

[15] = molecular target: Neu5Gc(a2-3)Gal(b1-3)[Fuc(a1-4)]GlcNAc
Procedure, shortened: as §1

[16] = molecular target: Neu5Gc(a2-3)Gal(b1-4)[Fuc(a1-3)]GlcNAc
Procedure, shortened: as §1

[17] = molecular target: Neu5Gc(a2-6)Gal(b1-4)GlcNAc
Procedure, shortened: as §1

B1: Codakine (Codakia orbicularis), Q3KVL7_9BIVA (protein)
chain: MKILVAVFLVLVVVGTAAAGCPDGWTQFLDLCYIYQSAKASWASAQSSCQALGGILAEPDTACENEVLIHMCRENGDAGSFGPWLGGQKVGGAWQWSSSGAAFDYLRWGPNEPNNSGGNEDCLHYNWLSWNDLRCHYQASYLCQRAAE
glycan array binding signal (z-score) (Fuc(a1-2)Gal(b1-4)Glc): -0.26
glycan array binding signal (z-score) [1]: -0.235
glycan array binding signal (z-score) [2]: -0.342
glycan array binding signal (z-score) [3]: 6.48
glycan array binding signal (z-score) [4]: -0.321
glycan array binding signal (z-score) (Gal(a1-3)GalNAc): -0.298
glycan array binding signal (z-score) [5]: -0.203
glycan array binding signal (z-score) [6]: -0.419
glycan array binding signal (z-score) (Gal(b1-4)GlcNAc): -0.3
glycan array binding signal (z-score) [7]: 4.02
glycan array binding signal (z-score) [8]: -0.239
glycan array binding signal (z-score) (Glc(a1-6)Glc(a1-6)Glc): -0.317
glycan array binding signal (z-score) (GlcA(b1-6)Gal): -0.302
glycan array binding signal (z-score) [9]: -0.276
glycan array binding signal (z-score) [10]: 4.3
glycan array binding signal (z-score) (Man(a1-6)Man): 0.449
glycan array binding signal (z-score) [11]: -0.34
glycan array binding signal (z-score) [12]: 4.82
glycan array binding signal (z-score) [13]: 4.57
glycan array binding signal (z-score) [14]: -0.224
glycan array binding signal (z-score) (Neu5Ac(b2-6)GalNAc): -0.238
glycan array binding signal (z-score) [15]: -0.265
glycan array binding signal (z-score) [16]: -0.234
glycan array binding signal (z-score) [17]: -0.289
